Measured values taken from PubChem BioAssay (Tox21).
Inconclusive results are not listed. Where a call stands in place of a potency, no number is given. Values without a mark were called inactive. The source made the active and inactive calls. Unless noted, calls follow the shape of the full dose curve.

What was measured:
[1] = qHTS assay to identify small molecule antagonists of the thyroid receptor (TR) signaling pathway (AID 743065; active = well fitted curve in the direction sought with a large enough effect in the repeat runs; an effect the other way counts as inactive or inconclusive; also: nearly all actives have a fitted effect of over 55% in size)
Method in brief: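 GH3.TRE-Luc rat pituitary cells (two TREs driving luciferase) were dosed with compound, then stimulated with 1 nM T3 (final) for 23.5 h at 37 C. ONE-Glo luminescence was the read-out, with CellTiter-Fluor fluorescence as the cytotoxicity counter-screen.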

[2] = system: thyroid hormone receptor (rat, GH3 cells); experiment: qHTS assay to identify small molecule agonists of the thyroid receptor (TR) signaling pathway (AID 743066)
[3] = qHTS assay to identify small molecule antagonists of the estrogen receptor alpha (ER-alpha) signaling pathway - cell viability counter screen (AID 743074); also: nearly all actives have a fitted effect of over 45% in size
[4] = qHTS assay to identify small molecule antagonists of the estrogen receptor alpha (ER-alpha) signaling pathway using the BG1 cell line - cell viability counter screen (AID 743081; active = well fitted curve in the direction sought with a large enough effect in the repeat runs; an effect the other way counts as inactive or inconclusive;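 also: compound given together with 17beta-estradiol as the ER stimulus; nearly all actives have a fitted effect of over 45% in size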)
Aromatase (Homo sapiens) = Aromatase (Homo sapiens) (UniProt P11511); experiment: qHTS assay to identify aromatase inhibitors (AID 743083; active = well fitted curve in the direction sought with a large enough effect in the repeat runs; an effect the other way counts as inactive or inconclusive; also: nearly all actives have a fitted effect of over 55% in size)
[5] = biological target: Estrogen receptor (Homo sapiens) (UniProt P03372); experiment: qHTS assay to identify small molecule antagonists of the estrogen receptor alpha (ER-alpha) signaling pathway (AID 743069; active = well fitted curve in the direction sought with a large enough effect in the signal ratio in the repeat runs, not every such curve was filed as active; the % refers to the signal ratio)
Method in brief: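 In this cell-based reporter format, GripTite HEK293 cells harbouring ER-alpha-UAS-bla were grown overnight with 2% charcoal-stripped FBS, dosed with DMSO-dissolved compounds, then challenged with 17beta-estradiol. After 18 hr at 37C, beta-lactamase activity was detected by FRET fluorescence.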

[6] = biological target: Estrogen receptor (Homo sapiens) (UniProt P03372); experiment: qHTS assay to identify small molecule agonists of the estrogen receptor alpha (ER-alpha) signaling pathway (AID 743075)
[7] = biological target: Estrogen receptor (Homo sapiens) (UniProt P03372); experiment: qHTS assay to identify small molecule agonists of the estrogen receptor alpha (ER-alpha) signaling pathway using the BG1 cell line (AID 743079; active = well fitted curve in the direction sought with a large enough effect in the repeat runs; an effect the other way counts as inactive or inconclusive; also: nearly all actives have a fitted effect of over 20% in size); conditions: BG1Luc4E2 cells, ERE-luciferase agonist, 22 h
[8] = qHTS assay to identify small molecule antagonists of the estrogen receptor alpha (ER-alpha) signaling pathway using the BG1 cell line (AID 743080);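 also: BG1 cells stimulated with 17beta-estradiol alongside compound; nearly all actives have a fitted effect of over 25% in size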; also: potency is read from the fitted curve at half-maximal effect
Method in brief: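 BG1-Luc-4E2 cells (endogenous full-length ER-alpha, stable 4×ERE-luciferase) were starved 5 days in phenol-red-free medium with 10% charcoal-stripped FBS, plated 24 h, then given compound plus 17beta-estradiol for 21.5 h at 37 C; ONE-Glo luminescence read after 30 min.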

Estrogen receptor (Homo sapiens), sequence (P03372 whole entry, looked up): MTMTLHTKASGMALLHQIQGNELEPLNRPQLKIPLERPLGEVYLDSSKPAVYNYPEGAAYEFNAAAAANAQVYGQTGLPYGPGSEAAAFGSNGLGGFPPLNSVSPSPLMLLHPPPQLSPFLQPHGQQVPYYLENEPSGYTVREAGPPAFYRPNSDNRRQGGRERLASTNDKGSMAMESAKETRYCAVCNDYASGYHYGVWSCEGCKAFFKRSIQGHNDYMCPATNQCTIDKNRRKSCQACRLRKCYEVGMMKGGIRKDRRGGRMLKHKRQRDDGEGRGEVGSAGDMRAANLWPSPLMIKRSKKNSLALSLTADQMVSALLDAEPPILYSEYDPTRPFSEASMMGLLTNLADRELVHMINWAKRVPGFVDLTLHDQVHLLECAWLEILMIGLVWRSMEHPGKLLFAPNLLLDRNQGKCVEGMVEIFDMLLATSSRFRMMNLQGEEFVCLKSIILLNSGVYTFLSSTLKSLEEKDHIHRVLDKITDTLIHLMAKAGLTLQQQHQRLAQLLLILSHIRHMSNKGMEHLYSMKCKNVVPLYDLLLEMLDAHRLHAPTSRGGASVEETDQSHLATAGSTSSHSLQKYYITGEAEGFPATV
Aromatase (Homo sapiens), sequence (P11511 whole entry, looked up): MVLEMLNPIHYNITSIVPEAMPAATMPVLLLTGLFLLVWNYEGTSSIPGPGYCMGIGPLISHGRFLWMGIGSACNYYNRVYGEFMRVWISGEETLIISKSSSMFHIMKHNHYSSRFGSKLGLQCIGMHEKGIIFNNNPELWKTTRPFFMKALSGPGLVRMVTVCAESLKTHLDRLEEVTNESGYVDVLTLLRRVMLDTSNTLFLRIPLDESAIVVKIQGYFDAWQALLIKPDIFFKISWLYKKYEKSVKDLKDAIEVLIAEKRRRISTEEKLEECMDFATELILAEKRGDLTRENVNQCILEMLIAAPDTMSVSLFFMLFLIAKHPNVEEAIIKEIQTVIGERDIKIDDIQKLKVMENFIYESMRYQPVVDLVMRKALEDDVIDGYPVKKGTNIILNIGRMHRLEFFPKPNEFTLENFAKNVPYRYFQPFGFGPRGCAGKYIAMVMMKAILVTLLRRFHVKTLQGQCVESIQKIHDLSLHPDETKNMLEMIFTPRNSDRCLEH

Structure (SMILES) | Potency [1] | Potency [2] | outcome [3] | Potency [4] | Potency (Aromatase (Homo sapiens)) | Potency [5] | Potency [6] | activation ([7]; at 70.3 µM (top of the series)) [%] | Potency [8] | activation ([7]; at 95 µM (top of the series)) [%]
N#CC(O)c1ccccc1 (stereo unspecified) | inactive | inactive | inactive | inactive | inactive | – | – | – | – | –
CCN(CC)c1nc(C)cc(OP(=S)(OC)OC)n1 | – | inactive | inactive | inactive | – | inactive | inactive | 4.15 | inactive | –
C[C@]1(O)CC[C@H]2[C@@H]3CCC4=CC(=O)CC[C@]4(C)[C@@]3(F)[C@@H](O)C[C@@]21C | – | – | inactive | inactive | inactive | – | – | – | – | –
COC(=O)c1c(C(F)F)nc(C(F)(F)F)c(C2=NCCS2)c1CC(C)C | – | inactive | inactive | inactive | inactive | inactive | inactive | 0.436 | inactive | –
ClC(Cl)(Cl)C(Cl)(Cl)Cl | inactive | inactive | inactive | inactive | inactive | inactive | inactive | – | inactive | -4.65
COc1cc(OC)nc(NC(=O)NS(=O)(=O)c2ncccc2OCC(F)(F)F)n1 | – | – | inactive | inactive | inactive | inactive | inactive | – | inactive | –
CCOP(=S)(Oc1cnc(C(C)(C)C)nc1)OC(C)C (stereo unspecified) | – | inactive | inactive | inactive | – | – | – | – | – | –
CC(=O)[C@H]1CC[C@H]2[C@@H]3CC[C@H]4C[C@H](O)CC[C@]4(C)[C@H]3C(=O)C[C@]12C | – | inactive | inactive | inactive | inactive | inactive | inactive | 8.45 | inactive | –
CC(C)(C)NCC(O)c1cc(Cl)c(N)c(Cl)c1 (stereo unspecified) | inactive | inactive | inactive | – | inactive | – | – | – | – | –
CCCCOC(=O)c1ccccc1N | – | – | inactive | inactive | inactive | – | – | – | – | –
N#Cc1c(Cl)cccc1Cl | – | inactive | inactive | inactive | inactive | inactive | inactive | -1.9 | inactive | –
Cc1ncc2n1-c1ccc(Cl)cc1C(c1ccccc1F)=NC2 | – | inactive | – | inactive | inactive | – | inactive | – | 11.9 µM (active) | –
OC(c1ccccc1)(c1ccccc1)C1CCNCC1 | – | inactive | inactive | inactive | inactive | – | – | – | – | –
COc1cccc(C(=O)NN(C(=O)c2cc(C)cc(C)c2)C(C)(C)C)c1C | – | inactive | inactive | – | inactive | – | – | – | – | –
